From PubChem BioAssay AID2685 (National Center for Advancing Translational Sciences (NCATS), 2010) come the findings set out here.

Among all 320,000 compounds or so, about 2,100 (0.66%) were called active. Inconclusive results (about 53%) are left out. Calls come from the whole dose curve; as a rule, active = well fitted inhibition curve with a large enough effect in the signal ratio, with a control signal flat (not every such curve was filed as active); inconclusive = small, poorly fitted or top-dose-only effect, or effect the other way, or a change in a side signal; inactive = flat fitted curve, though single readings scatter; the % refers to the signal ratio. Many of the other results were omitted from the sample, so actives are more common in it than they were.
Potency is the fitted concentration of half-maximal effect.

A short description of this test: qHTS Assay for Lipid Storage Modulators in Drosophila S3 Cells.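 For cell number change: cells counted by Cell Tracker Red CMTPX staining in the red channel.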 For lipid storage change, negative = inhibition: % is set by controls: 0 for no effect and ±100 for the full control effect. The following applies: BODIPY lipid droplet fluorescence, 18-24 h, cells fed with added oleic acid; cell number change: measured here: cell count max response; series mostly up to 46.1 µM; lipid storage change, negative = inhibition: at the top concentration. The essentials: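 Drosophila S3 cells loaded with oleic acid (400 uM, as added) and compounds at several concentrations; lipid droplets imaged by 488-nm laser-scanning cytometry, 500–530 nm intensity and object ratio to cell channel. Percent activity normalized to 20 uM Triacsin C.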
(In general: Quantitative high-throughput screening tests each substance at several concentrations.)
With `CN(C)CCNc1oc(-c2cccc(Cl)c2)nc1C#N`, the “lipid storage change, negative = inhibition” value was 6.31% (inactive). On to `CCCCN(C)CCn1c(=S)[nH]c2cc(OCC)c(OCC)cc2c1=O`, for which the “lipid storage change, negative = inhibition” value was 1.86% (inactive) and the cell number change was found to be 5.41%. As for `COc1ccc(OC)c(NC(=O)COC(=O)c2c(C)noc2C)c1`, the Potency is 4.61 µM (active) and the cell number change was -7.27%. Consider `CCOc1ccc(NC(=O)C2CCC(CNc3c(N4CCCCC4)c(=O)c3=O)CC2)cc1` (stereo not given), for which the “lipid storage change, negative = inhibition” value is 2.07% (inactive).

Turning to `O=C1[C@@H]2[C@H](C(=O)N1n1cnnc1)[C@H]1C=C[C@@H]2C1`, the “lipid storage change, negative = inhibition” value is 6.88% (inactive) and the cell number change was found to be 1.74%. For `Cc1ccc(NC(=O)NCc2cccn2C)cc1C`, the “lipid storage change, negative = inhibition” value is 6.76% (inactive) and the cell number change is 7.96%. In the case of `CN=C1S/C(=C\c2ccc(O)c(Br)c2)C(=O)N1C`, the “lipid storage change, negative = inhibition” value is -10.7% (inactive) and the cell number change was -7.22%.

Take `CCC(c1nnc(SCC(=O)Nc2ccc(N3CCOCC3)cc2)n1Cc1ccccc1)N(C)C` (stereo not given): the compound was classed as inactive. Consider `O=[N+]([O-])c1cc([N+](=O)[O-])c2n[nH]c(-c3ccccc3)c2c1`, for which the “lipid storage change, negative = inhibition” value was 12.5% (inactive) and the cell number change was 17.9%. Consider `COc1ccc(N2CCN(C(=O)c3ccc4ccccc4n3)CC2)cc1`, for which the result was inactive and the cell number change is -2.64%. Regarding `CN1/C(=C\C=N\NC(=O)c2ccc(O)cc2)C(C)(C)c2ccccc21`, the Potency was 2.31 µM (active) and the cell number change is -19.2%. For the compound `CCN(CC)C(=O)Cn1cc(S(=O)(=O)Cc2cccc([N+](=O)[O-])c2)c2ccccc21`, the “lipid storage change, negative = inhibition” value was 1.45% (inactive) and the cell number change is 0.298%. The like results for `CN1C(C(=O)NCc2ccccc2)CC2Cn3c(nc4cc(Cl)c(Cl)cc43)C21` (stereo not given) were, in that order, 14.4% (inactive) and 23.6%. The like results for `Cc1cc(C)c2c(N)c(C(=O)c3ccc(Br)cc3)oc2n1` were, in that order, -2.5% (inactive) and -13.1%. Regarding `CCc1nc(NC(=O)c2sc(C)nc2C)sc1C(=O)OC`, the call was inactive and the cell number change is -8.97%. Turning to `Cc1ccc2[nH]c(O)c(N=NC(N)=S)c2c1`, the “lipid storage change, negative = inhibition” value is -0.73% (inactive) and the cell number change is 9.04%. As for `CCO[C@H]1OC(C(=O)N2CCN(Cc3ccccc3)CC2)=C[C@@H](C2CCCCC2)[C@@H]1CCCO`, the Potency is 20.6 µM (active) and the cell number change came to -29.1%. Turning to `O=C(c1cc(=O)c2cc(Cl)ccc2o1)N1CCN(Cc2ccccc2)CC1`, the “lipid storage change, negative = inhibition” value is 11.7% (inactive) and the cell number change was 10.7%. Regarding `CNc1oc(C)nc1S(=O)(=O)c1ccc(C)cc1`, the compound was called inactive and the cell number change is -20.3%. Consider `N#CC1(NC(=O)COc2ccccc2[N+](=O)[O-])CCCCC1`, for which the call was inactive.

Consider `N#Cc1nc(COc2ccc(Cl)cc2)oc1N1CCCC1`, for which the Potency was 23.1 µM (active) and the cell number change was -31%.

As for `O=C(CNC(=O)c1ccco1)N=Nc1c(O)[nH]c2ccc(Br)cc12`, the “lipid storage change, negative = inhibition” value is -20.8% (inactive) and the cell number change was -9.17%. With `Cc1cc(Cl)ccc1NC(=O)CN1CCN(C(=O)c2ccco2)CC1`, the Potency was 4.61 µM (active) and the cell number change was 2.78%. Take `O=C(c1ccc(C(F)(F)F)cc1)N1CCN(S(=O)(=O)c2ccc3c(c2)OCCCO3)CC1`: the “lipid storage change, negative = inhibition” value is 16.3% (inactive) and the cell number change was 3.78%.

In the case of `O=[N+]([O-])c1cc([N+](=O)[O-])c(Oc2c(F)ccc(F)c2F)cc1NN1CCCCC1`, the “lipid storage change, negative = inhibition” value was 27.8% (inactive) and the cell number change was found to be -0.599%.

As for `CC1(C)C2CC[C@]1(C)C(=O)N(CCCCN1CCN(c3ccccn3)CC1)C2=O`, the call was inactive and the cell number change came out at 15.1%. Turning to `Cc1ccc(-c2nnc(N3CCCCC3)c3ccccc23)cc1`, the “lipid storage change, negative = inhibition” value is -16.3% (inactive) and the cell number change was -9.5%. Taken in the same sequence, the figures for `O=C(NCc1c(Cl)cccc1Cl)c1ccc2nnsc2c1` were 0.193% (inactive) and 12.5%. Consider `COc1cc(/C=C/C(=O)c2ccc(NS(=O)(=O)c3ccc(C)cc3)cc2)cc(OC)c1O`, for which the “lipid storage change, negative = inhibition” value is -10.6% (inactive) and the cell number change came to -14.2%. Consider `CC(=O)OCCc1c(C)nc2nc[nH]n2c1=O`, for which the Potency is 29.1 µM (active) and the cell number change was -16.2%.

Regarding `Cc1ccc(S(=O)(=O)NNC2=NS(=O)(=O)c3ccccc32)c(C)c1`, the “lipid storage change, negative = inhibition” value was 6.11% (inactive) and the cell number change was -0.377%.

Take `Cc1cc(C(=O)NCc2ccccc2)no1`: the “lipid storage change, negative = inhibition” value is -20.2% (inactive).

For the compound `COc1ccc(C(=O)NCCCCCC(=O)O)cc1OC`, the Potency is 9.2 µM (active) and the cell number change was -16%.

For the compound `CC(C)c1ccc(CN2C(=O)NC3(CCCCCC3)C2=O)cc1`, the Potency is 18.4 µM (active) and the cell number change is 2.7%.

For `C/C(CS(=O)(=O)c1ccccc1)=N\O`, the “lipid storage change, negative = inhibition” value is -23.4% (inactive) and the cell number change came out at -17.1%.

Consider `CCOCCCNCC(=O)NC1(C)C2CCC(C2)C1(C)C` (stereo not given), for which the Potency was 1.3 µM (active) and the cell number change amounted to -12.8%. Regarding `COc1cccc(C2=NOC(C(=O)Nc3ccc4c(c3)OCO4)C2)c1` (stereo not given), the “lipid storage change, negative = inhibition” value was 4.64% (inactive) and the cell number change was 7.67%. Taken in the same sequence, the figures for `O=[N+]([O-])c1ccc(S(=O)(=O)NCCc2ccncc2)cc1` were 11.3% (inactive) and 17.1%. The like results for `CC(=O)N1N=C(c2ccc(Cl)cc2)CC1c1ccco1` (stereo not given) were, in that order, 26.9% (inactive) and 10.2%. As to `Cc1cccc(NC(=O)C2CCN(S(=O)(=O)c3cccs3)CC2)n1`, the outcome was inactive.

Consider `O=C(O)CCN1C(=O)S/C(=C\c2cccnc2)C1=O`, for which the “lipid storage change, negative = inhibition” value is -6.97% (inactive) and the cell number change is 3.35%. As to `CS(=O)(=O)NN1C(=O)c2ccccc2NC1c1c[nH]c2ccccc12` (stereo not given), the “lipid storage change, negative = inhibition” value was -2.09% (inactive) and the cell number change amounted to 15.5%. Take `O=C(O)CN1CCCC1=Nc1ccccc1`: the compound was called inactive and the cell number change is 7.34%. With `CC(OC(=O)Cc1n[nH]c(=O)c2ccccc12)C(=O)Nc1ccc(F)cc1` (stereo not given), the cell number change was found to be -13.8% and the outcome is “inactive [at 0.0737 µM]”. For `O=C(Nc1nnc(C2CC2)s1)c1cccc(S(=O)(=O)N2CC(c3ccccc3)CC2=O)c1` (stereo not given), the lipid storage change, negative = inhibition is 14.3% [at 9.22 µM] (inactive). Consider `CCc1ccc(NS(=O)(=O)c2ccc(OC)c3ncccc23)cc1`, for which the compound was called inactive and the cell number change stood at 5.2%.
